Consider 40 molecules from PubChem BioAssay (NCI).

Compounds without any hit were thinned out: in the full panel of roughly 83,000, 20% have a hit.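 Compound tested at a single concentration for 48 hours in 96-well plates; a percent growth value below 10 was scored as active.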 A number with no mark means an inactive call. Activity calls are given as the source filed them.

The subject of the test is MDA-MB-468 breast. Description: NCI-60 one-dose screen, 48 h (100 = growth as untreated, 0 = no growth, -100 = all killed). As to conditions: 10 µM unless noted.
Consider `O=C(/C=C/c1ccccc1)c1cccc2ccccc12`, for which the growth is -2.6% (active).
As to `C=C(C)[C@@H]1CCC[C@]2(COS(=O)(=O)c3ccc(C)cc3)CC[C@]3(C)[C@@H](CC[C@@H]4[C@@]5(C)CCCNC(C)(C)[C@@H]5CC[C@]43C)[C@@H]12`, the growth is -78.2% (active).
As for `C=C(C)[C@@H]1CC[C@]2(C)[C@H](CC=C3[C@@H]4CC(C)(C)CC[C@]4(C(=O)OC)CC[C@]32C)[C@@]1(C)CC/C(N)=N/O`, the growth was -13% (active).
In the case of `O=C(Nn1c(NCC(=O)N2c3ccccc3Sc3ccccc32)nnc1-c1ccc(O)cc1)c1ccccc1` it was 104%.
As to `CCOC(=O)c1cc2cccc(OC)c2oc1=O`, the growth is 108%.
On to `O=C(/C=C/c1cn(-c2ccccc2)nc1-c1ccc(Cl)cc1)c1ccc(F)cc1`, for which the growth was 100%.
For the molecule `c1ccc(-c2nnc(Nc3ccc4c(c3)OCCO4)o2)c(NCc2ccncc2)c1`, the growth was -33.4% (active).
The same measure for `CCNc1cc(S(=O)(=O)O)ccc1C`: 97.2%.
Consider `CC[C@@H](C[C@H](CCO)c1ccccc1)c1cc2ccccc2o1`, for which the growth was 107%.
The same measure for `N#C/C(=C\c1ccc(C(F)(F)F)cc1)c1cc2ccccc2[nH]1`: 96.9%; for `CCN(CCO)CCC(=O)c1ccc([N+](=O)[O-])cc1`: 98.1%; for `COc1cccc2c1C=C1CCCCC3=Cc4c(OC)cccc4OC13O2`: 19%.
For the molecule `CCOC(=O)C1=C(C)NC(=O)NC1c1c(Cl)n(-c2ccccc2)c2ccccc12` (stereo not given), the growth was 58.3%.
Consider `Cc1cc2nc3c4cc(Cl)ccc4n(CC(=S)NCCN(C)C)c3nc2cc1C`, for which the growth was -89.3% (active).
With `O=C(/C=C/c1cccc([N+](=O)[O-])c1)c1ccc(Nc2nc(N3CCCCC3)nc(N3CCCCC3)n2)cc1`, the growth is 121%.
On to `CCC(C)CC(CC)NCCN1CCN(C(CC)CC(C)CC)C1=S` (stereo not given), for which the growth is -43.6% (active).
Regarding `C[C@]12CC[C@@H]3c4ccc(O)cc4CC[C@H]3[C@@H]1C[C@H](O)[C@@H]2O`, the growth was 87.1%.
As to `S=C1CCCC(=S)N1`, the growth was 100%.
Regarding `COc1ccc(C2C=C(c3ccc(Cl)cc3)N=C3SC=C(C)N32)c(Br)c1` (stereo not given), the growth is 8.58% (active).
For `CCOC(=O)c1nnn(Cc2cc(=O)oc3ccc(O)cc23)c1C`, the growth is 108%.
`O=C1C=CC2(NN=C(c3ccccc3)N2c2ccc(Cl)cc2)c2cccc(O)c21` (stereo not given): the growth was 47.6%.
On to `O=C(Nc1nc2ccccc2[nH]1)C(=O)Nc1nc2ccccc2[nH]1`, for which the growth is 103%.
Turning to `COc1cc(/C=C/C(=O)c2ccc(-n3cc(CN4CCN(c5cc6c(cc5F)c(=O)c(C(=O)O)cn6C5CC5)CC4)nn3)cc2)ccc1O`, the growth is 64.8%.
Take `COc1cccc(Sc2ccc([N+](=O)[O-])c3no[n+]([O-])c23)c1`: the growth was 69.9%.
Consider `N=c1ccc2nc3c(cc(N)c4ccccc43)oc-2c1`, for which the growth is -78.4% (active).
As for `O=C(Nc1ccc2cc3ccc(NC(=O)N4CCCCCC4)cc3nc2c1)N1CCCCCC1`, the growth is -48.5% (active).
Turning to `O=C1COCCN1c1ccc(NCc2cn(Cc3ccccc3)c3ccccc23)cc1`, the growth was -76% (active).
As for `CC(COC(=O)c1ccccc1)N1CC2CCC(C1)O2` (stereo not given), the growth is 103%.
Turning to `Oc1ccc(Cl)cc1/C=N\NC(=S)N/N=C/c1cc(Cl)ccc1O`, the growth is 1.29% (active).
On to `O=C(CCCn1c(=O)c2sc3ccccc3c2n2nnc(-c3ccccc3)c12)NCCc1cnc[nH]1`, for which the growth is -42.1% (active).
Consider `CC(=O)OCCOc1cc(Cl)c(Cl)cc1Cl`, for which the growth is 93.9%.
Take `CCCCCCCCCCCCCCCCNC(=O)Nc1ccc2ccccc2c1`: the growth was 94.3%.
Take `Fc1ccc2nc(-c3cc(-c4ccc5c(c4)OCO5)n[nH]3)[nH]c2c1`: the growth was 46.7%.
Turning to `NS(=O)(=O)c1ccc(Nc2nc(N/N=C/c3ccccn3)nc(Nc3ccccc3)n2)cc1`, the growth is -29.7% (active).
With `COc1ccc(Nc2nc(SCC(C)C)nc(-c3ccc(F)cc3)c2C#N)cc1`, the growth was 32.6%.
The same measure for `Cc1cccc(NC(=O)c2sc3nc4c(cc3c2N)CCCC4)c1C`: 19.3%.
In the case of `O=C(c1ccccc1)c1ccccc1Cl` it was 110%; in that of `CO[C@@H]1[C@H](N(C)C(=O)c2ccccc2)C[C@@H]2O[C@]1(C)n1c3ccccc3c3c4c(c5c6ccccc6n2c5c31)C(=O)NC4=O`, -12.7% (active).
The same measure for `COc1cc2nc(SCc3cc(OC)c(OC)c(OC)c3)n(Cc3ccccc3)c(=O)c2cc1OC`: -10.1% (active); for `O=C(O)c1ccccc1Cc1ccc2c(c1)CCCC2`: 99.6%.
